Common to all, as to assay: NCI-60 one-dose screen, 48 h (100 = growth as untreated, 0 = no growth, -100 = all killed)
Holding throughout (details): 10 µM unless noted

The test system of assay [1] is SR leukemia.
Assay [2] relates to RPMI-8226 leukemia.
Assay [3] has as its system OVCAR-8 ovarian.
In assay [4] the test system is OVCAR-5 ovarian.
Assay [5] relates to OVCAR-4 ovarian.
Assay [6] relates to SK-OV-3 ovarian.
Assay [7] deals with IGROV1 ovarian.
Assay [8] relates to OVCAR-3 ovarian.
The subject of assay [9] is HS 578T breast.
Assay [10] relates to NCI/ADR-RES ovarian.
In assay [11] the test system is T-47D breast.
Assay [12] concerns BT-549 breast.
Assay [13] concerns MDA-MB-435 melanoma.
Assay [14] concerns SW-620 colon.
Assay [15] deals with MCF7 breast.
In assay [16] the test system is HCT-116 colon.
The test system of assay [17] is HCC-2998 colon.
Assay [18] has as its system KM12 colon.

The panel holds about 83,000 compounds, 20% with a hit somewhere; the sample as a whole holds those more often.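 Negative percent growth values reflect cell death: -40 means 40% of the cells present at the start died, and -100 means all died.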 A number with no mark means an inactive call. The source made the active and inactive calls. Rule for the calls: active = growth percent below 10; inactive = the rest.

For `Cc1cc(C)c(NC(=O)c2sc3nc4c(cc3c2N)CCCC4)c(C)c1`, the growth is 7.8% (active) in [1]; 55.2% in assay [2]; 62.3% in [3]; 90.8% in [4]; 60.9% in assay [5]; 51.3% in [6]. The growth is 62.5% in assay [7]; 18.1% in [8]; 46.2% in assay [9]; 18.4% in assay [10]; 36.2% in assay [11]; 56.4% in assay [12]. Further, the growth was -13.6% (active) in assay [13]; 30.5% in [14]; 23.7% in assay [15]; 29.9% in assay [16]; 87.6% in assay [17]; 34.9% in assay [18].
As for `N#CCCCCCn1c2ccccc2c2c3[nH]c(=O)[nH]c(=O)c3c3c4ccccc4n(CCCCCC#N)c3c21`, the growth was 20.3% in assay [1]; 53.4% in assay [2]; 27.4% in assay [3]; 92.4% in assay [4]; 58.7% in [5]; 72.7% in assay [6]. Further, the growth in [7] was 22.4%; in assay [8], 49.2%; in assay [9] it was 51.6%; in assay [10], 89.4%; in assay [11] it was 22.9%; in [12] it was 32%. The growth in [13] was 36.8%; in [14], 61.4%; in assay [15], 45.3%; in assay [16], 28.2%; in assay [17] it was 53.8%; in [18], 23.8%.
On to `COc1cccc(-c2nn(-c3ccccc3)cc2-c2ccnc(NCCCNS(=O)(=O)c3ccc(Cl)cc3)c2)c1`, for which the growth in [1] was 7.26% (active); in assay [2] it was 26.6%; in [3], 37.3%; in [4], 75.3%; in [5], 42.8%; in assay [6], 60.5%. Also, the growth was 41.4% in assay [7]; 54% in [8]; 49.9% in [9]; 35.6% in assay [10]; 14.2% in assay [11]; 58.1% in assay [12]. Moreover, the growth in assay [13] was 42.9%; in [14], 62.6%; in assay [15] it was 24.3%; in [16] it was 31.1%; in assay [17], 33.5%; in assay [18] it was 38.9%.
Take `Nc1c(C(=O)Nc2c(Cl)cccc2Cl)sc2nc3c(cc12)C(=O)CCC3`: the growth in assay [1] is 36.4%; in assay [2] it was 65.5%; in [3], 62.7%; in [4], 86.5%; in assay [5], 65.6%; in [6] it was 32.2%. For the same molecule, the growth in assay [7] is 71.9%; in assay [8], 11.2%; in assay [9] it was 13.4%; in [10] it was 17.1%; in assay [11], 35.7%; in assay [12], 51.5%. In addition, the growth is -37.7% (active) in [13]; 44.5% in [14]; 19.3% in assay [15]; 42.9% in assay [16]; 69.1% in [17]; 30.5% in assay [18].
As for `Cn1c2ccccc2c2c3c(c4c5cccnc5[nH]c4c21)C(=O)N(O)C3=O`, the growth in assay [1] was 11.4%; in [2] it was 39.6%; in [3], 45.5%; in assay [4], 104%; in assay [5], 71.3%; in assay [6], 37.5%. Besides, the growth was 45.1% in [7]; 54.7% in assay [8]; 110% in assay [9]; 57.2% in assay [10]; 16.4% in assay [11]; 44.6% in assay [12]. In addition, the growth was 64.3% in [13]; 45.4% in assay [14]; 12.9% in assay [15]; 36.3% in [16]; 54.4% in [17]; 65.9% in assay [18].
As for `CCCCC[C@H]1CC=C2C(=O)C(Cl)=C[C@@H]2CC=CCCCC(=O)O[C@@H](CCCCC)CC=C2C(=O)C(Cl)=C[C@@H]2CC=CCCCC(=O)O[C@@H](CCCCC)CC=C2C(=O)C(Cl)=C[C@@H]2CC=CCCCC(=O)O1`, the growth in [1] is 6.25% [8 µM] (active); in assay [2], 2.73% [8 µM] (active); in [3], -17.1% [8 µM] (active); in assay [4], 144% [8 µM]; in assay [5], 59.9% [8 µM]; in assay [6], 120% [8 µM]. Further, the growth in assay [7] was 36% [8 µM]; in assay [8], 17.3% [8 µM]; in [9], 78% [8 µM]; in [10], 96.2% [8 µM]; in assay [11] it was 61% [8 µM]; in assay [12], 67.6% [8 µM]. The growth is 25.1% [8 µM] in [13]; 16.5% [8 µM] in assay [14]; 29.9% [8 µM] in assay [15]; 11.4% [8 µM] in [16]; 99.1% [8 µM] in assay [17]; 91.2% [8 µM] in [18].
In the case of `Cc1ccc(-c2nc([P+](c3ccccc3)(c3ccccc3)c3ccccc3)c(N3CCOCC3)o2)cc1`, the growth in [1] is 5.72% (active); in [2] it was -24.2% (active); in assay [3], 3.78% (active); in [4] it was 18.9%; in assay [5], 12.3%; in assay [6] it was -43.9% (active). For the same molecule, the growth in [7] is 1.46% (active); in assay [8], -0.275% (active); in [9], 16.8%; in assay [10] it was 86%; in assay [11], -20.4% (active); in assay [12] it was -13% (active). For the same molecule, the growth in [13] was -6.62% (active); in assay [14], 9.9% (active); in assay [15], 2.74% (active); in assay [16], 1.88% (active); in [17], 14.1%; in assay [18], -22.4% (active).
Regarding `COc1cccc2c1C(=O)c1c(O)c3c(c(O)c1C2=O)C[C@@](O)(C(=O)CO)C[C@@H]3OC1C[C@H](N)[C@H](O)[C@H](C)O1` (some centres undefined), the growth was -10.5% (active) in assay [1]; 0.341% (active) in assay [2]; 4.15% (active) in assay [3]; 9.77% (active) in assay [4]; 4.65% (active) in [5]; 8.44% (active) in [6]. Besides, the growth is 4.86% (active) in assay [7]; -2.36% (active) in assay [8]; -12.9% (active) in [9]; 72.9% in [10]; -0.159% (active) in assay [11]; -56.5% (active) in [12]. The growth was -82.6% (active) in assay [13]; 1.37% (active) in [14]; 4.42% (active) in assay [15]; 3.07% (active) in assay [16]; -45.9% (active) in assay [17]; -14.2% (active) in assay [18].

Source of the values: PubChem BioAssay (NCI).
